Sampled rows, rich in hits. Any-hit rate of the full collection: about 3.9%.
CR mimetic SO: lowers age-related superoxide in aged yeast cells | superoxide response (% of plate mean), % at 10 µM | S. cerevisiae aged cells, superoxide DHE fluorescence; active compounds read low | 0.18% of 330,000 active;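 active means superoxide response under a set limit, about three screen SD below normal, cut at about 65% in these data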;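 further: yeast aged for seven days with compound at 30 °C before DHE staining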
AHR activator: activates the human aryl hydrocarbon receptor; P35869; AHR-responsive luciferase reporter cells, luminescence; activation, % at 5 µM; 2.5% of 320,000 active; AID 2796; in the data active means activation above about 47%
Target sequence (P35869 whole entry, looked up): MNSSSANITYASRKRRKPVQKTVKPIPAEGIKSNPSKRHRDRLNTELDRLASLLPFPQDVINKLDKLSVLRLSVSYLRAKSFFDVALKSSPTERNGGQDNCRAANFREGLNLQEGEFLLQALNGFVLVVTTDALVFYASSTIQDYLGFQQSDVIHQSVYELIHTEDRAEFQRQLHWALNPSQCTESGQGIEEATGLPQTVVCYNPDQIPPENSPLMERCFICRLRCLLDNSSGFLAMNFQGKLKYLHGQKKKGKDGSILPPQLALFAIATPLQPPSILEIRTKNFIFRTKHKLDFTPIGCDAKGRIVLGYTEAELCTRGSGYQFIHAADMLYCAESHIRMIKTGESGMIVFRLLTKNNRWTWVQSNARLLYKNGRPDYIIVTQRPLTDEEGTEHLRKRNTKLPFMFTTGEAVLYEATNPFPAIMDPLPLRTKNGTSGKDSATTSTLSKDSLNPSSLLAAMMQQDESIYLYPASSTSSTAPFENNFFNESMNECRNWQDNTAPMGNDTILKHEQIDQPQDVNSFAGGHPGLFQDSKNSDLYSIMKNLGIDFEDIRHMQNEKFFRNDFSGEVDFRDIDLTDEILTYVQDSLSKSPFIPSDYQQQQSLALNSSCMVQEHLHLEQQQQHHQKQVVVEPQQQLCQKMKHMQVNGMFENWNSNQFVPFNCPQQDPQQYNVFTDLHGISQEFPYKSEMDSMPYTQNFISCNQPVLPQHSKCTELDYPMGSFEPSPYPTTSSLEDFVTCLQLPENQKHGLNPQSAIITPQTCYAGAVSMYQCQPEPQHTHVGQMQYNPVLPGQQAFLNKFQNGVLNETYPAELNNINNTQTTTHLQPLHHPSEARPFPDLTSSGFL
sPLA2-III inh: Inhibits HGIII-sPLA2 liposome hydrolysis, primary screen. 0.56% of 370,000 active. QFRET BODIPY PC-A2 liposome hydrolysis, fluorescence. inhibition, % at 12.2 µM. Q9NZ20;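 active means inhibition above mean plus 3 SD of compounds lying within the high and low control bounds, cut at about 19% in these data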
PLCb3 inh: inhibitors of human phospholipase C beta3 | Q01970 | AID 720704 | Purified PLC-beta3, fluorogenic substrate, fluorescence | 0.18% of 370,000 active | inhibition, % at 12.2 µM; in the data active means inhibition above about 11%
PLCg1 inh: PLC-gamma1 (human) inhibition, primary screen; AID 720700; P19174; 0.84% of 370,000 active; inhibition, % at 12.2 µM; purified PLC-gamma1, fluorogenic substrate, fluorescence; in the data active means inhibition above about 9.5%
HIF activator: HIF pathway transcriptional activation; U2OS HRE-luciferase reporter, luminescence; normalized: DMSO 0%, desferrioxamine 100%; 0.32% of 300,000 active; activation, % at 7.5 µM (by protocol);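 active means mean activation of at least 10% of the iron chelator positive control signal, with at least half of replicates also reaching 10%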
AHR act cf: confirmation of human aryl hydrocarbon receptor activators; shares compounds with AHR activator; human cells, AHR-responsive luciferase reporter, luminescence; activation, % at 9 µM; 87% of 2,300 active; in the data active means activation above about 49%;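 further: HepG2 hepatoma cells carrying a DRE-driven firefly luciferase reporter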
PXR counter: activates human PXR in AHR activator counter-screen; shares compounds with AHR activator; cell-based PXR reporter, luciferase luminescence; activation, % at 11.6 µM; 88% of 2,300 active; AID 434939; in the data active means activation above about 11%;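 further: human hepatoma DPX-2 cells expressing full-length human PXR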
Of the large screens only hits and unclear results are named; the others gave an inactive call (follow-up assays come after a bar, where shown).

Cc1cc(C)c2[nH]c(O)c(N=NC(=S)NCC3CCCO3)c2c1 (stereo not given)	AHR activator 124 | AHR act cf 100 | PXR counter 114
NC(=O)c1c(NC(=O)c2ccc(F)cc2)sc2c1CCC2	AHR activator 174 | AHR act cf 100 | PXR counter 37
CSc1ccc(C2Nc3ccccc3-c3cc(C)nn32)cc1 (stereo not given)	AHR activator 101.4 | AHR act cf 100.1 | PXR counter 28.8
Cc1cccc(-c2nnc(NC(=O)c3ccco3)s2)c1	AHR activator 164.1 | AHR act cf 129.0 | PXR counter 53.7
CCNC(=S)NNC(=O)c1cccn(Cc2ccc(Cl)cc2Cl)c1=O	none
N#C/C(=C1/CCCCCN1)c1nc2ccccc2[nH]1	AHR activator 115 | AHR act cf 144 | PXR counter 48
Nc1nc2ccccc2n1/N=C/c1ccc([N+](=O)[O-])s1	AHR activator 127.6 | AHR act cf 79.0 | PXR counter 11.4
CCc1ccc(C(=O)NNc2ccccc2F)cc1	none
NS(=O)(=O)c1ccc(Nc2nc(-c3ccc(O)cc3O)cs2)cc1	none
OCCOCCn1c(CCNc2nc(-c3ccc(F)cc3)cs2)nc2cc(C(F)(F)F)ccc21	AHR activator 91 | AHR act cf 50 | PXR counter 27
Cc1ccc2nc(-c3cccc(NC(=O)c4ccco4)c3)[nH]c2c1	AHR activator 90.8 | AHR act cf 91.8 | PXR counter 16.0
COc1ccccc1-c1cc(C(F)(F)F)nc(S(=O)(=O)CCCC(=O)Nc2cccnc2Cl)n1	none (no result: CR mimetic SO, AHR activator, HIF activator)
O=C(Nc1ccc2nn(-c3ccccc3)nc2c1)c1ccco1	none
COc1ccc(Nc2nccc(-c3cccc(N)c3)n2)cc1	AHR activator 132 | AHR act cf 54 | PXR counter 30
CCCc1cc(=O)oc2cc(C)cc(OCC(=O)Nc3cccnc3)c12	AHR activator 116.1 | AHR act cf 82.3 | PXR counter 25.8
C/C(=N\NC(=O)c1ccccc1)c1ccc(-n2ccnc2)cc1	none
Cc1ccc(O)c(NC(=O)c2cccc(NC(=O)c3ccco3)c2)c1	AHR activator 103.9 | AHR act cf 129.4 | PXR counter 20.8
COc1ccc(-c2noc(N3CCCC(C(=O)Nc4ccc(C(C)=O)cc4)C3)n2)cc1 (stereo not given)	none
Nc1c(-c2ccccc2)cnn1-c1ccccc1	none
Cc1ccc2nc(SCC(=O)c3ccc(Cl)s3)[nH]c2c1	AHR activator 86 | AHR act cf inactive | PXR counter 46
Cn1c(=O)c(-c2ccccc2)nn2c3ccccc3nc12	AHR activator 110 | AHR act cf 131 | PXR counter 19
COc1cc(OC)cc(-c2c(-c3cccs3)c3cc(Br)ccc3n2C)c1	none (no result: HIF activator)
CC(=O)N[C@H]1C[C@@H]2O[C@H](CO)CC[C@@H]2O[C@@H]1CCc1ccc(-c2ccc(F)cc2)cc1	none (no result: CR mimetic SO, AHR activator, HIF activator)
Cc1cccc(-c2cccc3c4c([nH]c23)[C@@H]2C[C@H](N(C)C(=O)c3ccccc3F)[C@H]([C@H](C)O)CN2CC4)c1	none (no result: CR mimetic SO, AHR activator, HIF activator)
CCN1CC(CN(C)Cc2nc(-c3ccc(C(F)(F)F)cc3)oc2C)CC1=O (stereo not given)	AHR activator 115.7 | AHR act cf 98.5 | PXR counter 64.4
Oc1[nH]c2ccc(Br)cc2c1N=NC(=S)NCC1CCCO1 (stereo not given)	AHR activator 104 | AHR act cf 72 | PXR counter 23
O=C(O)C1Nc2c(cccc2C(F)(F)F)C2C=CCC12 (stereo not given)	none (no result: AHR activator, sPLA2-III inh, PLCb3 inh, PLCg1 inh)
COc1ccc(Nc2nccc(-c3ccc(C#N)cc3)n2)cc1	AHR activator 80 | AHR act cf 54 | PXR counter 16
CCn1c2ccc(OC)cc2c2nc3ccccc3nc21	none
CC/C(=N/Nc1cccc(C)c1)c1cnnc(SC)n1	none (no result: HIF activator)
O=C(OCc1nnc(-c2ccccc2)o1)c1cc(S(=O)(=O)N2CCOCC2)ccc1F	none
C=CCNC(=O)c1cc(-c2ccncc2)nc2c(C)cc(C)cc12	AHR activator 80.7 | AHR act cf 65.2 | PXR counter 44.8
O=C(CSc1nc2c([nH]c3ccccc32)c(=O)n1-c1ccccc1F)NCC1CCCO1 (stereo not given)	AHR activator 96.1 | AHR act cf 98.4 | PXR counter 112.2

Screening data (PubChem)
